# Laboratory results: PubChem BioAssay (Tox21)
# Records with an inconclusive call do not appear. The source made the active and inactive calls. The call rests on the fitted dose curve.
# Experiment: p53 small molecule agonists, cell-based qHTS assay with human liver microsomes: qHTS cell viability counter screen (AID 1963579); further: nearly all actives have a fitted effect of over 45% in size
# Conditions: p53RE-bla HCT-116 viability, ATP luminescence, 16 h, HLM; series mostly up to 66 µM; activity change, negative = cytotoxicity: at the top concentration
# From the text: National Center for Advancing Translational Sciences [NCATS]
# Division of Preclinical Innovation [DPI]
# U.S. Environmental Protection Agency [EPA]
# National Institutes of Environmental Health Sciences [NIEHS]
# National Toxicology Program [NTP]
# U.S. Food and Drug Administration [FDA]
# p53, a tumor suppressor protein, is activated following cellular insult, including DNA damage and other cellular stresses. The activation of p53 regulates cell fate by inducing DNA repair, cell cycle arrest, apoptosis, or cellular senescence. The activation of p53, therefore, is a good indicator of DNA damage and other cellular stresses. […] The activation of the reporter gene under culture conditions can be detected by fluorescence intensity. This cell line was used to screen the Tox21 10K compound library in the condition of presence of human liver microsomes and to identify agonists that activate the p53 signaling pathway after in vitro metabolic activation (Ooka et al., Archive of Toxicology 96:1975-1987, 2022).
# Tox21 Assay Protocol Summary:
# The p53RE-bla cells were dispensed at 4,000cells/3ul/well in 1536-well black-clear bottom plates. After the assay plates were incubated at 37 C, 5% CO2 incubator for 5 hours, 23 nL of compounds dissolved in DMSO, positive controls or DMSO only was transferred to the assay plate. Following compound addition, 3 uL of human liver microsomes (XenoTech, Kansas City, KS) at final concentration of 0.5 mg/mL and 1uL of B-Nicotinamide adenine dinucleotide 2'-phosphate (NADPH) at final concentration of 0.5 mg/mL were transferred to the assay plate. The plates were incubated at 37 C for 16 hours. 1 uL of LiveBLAzer detection mixture was added to each well and the plates were incubated at room temperature in the dark for 2 h. Fluorescence intensity at 460 and 530 nm emission and 405 nm excitation were measured by an Envision plate reader. For cell viability readout that measures cytotoxicity, 4 ul/well of CellTiter-Glo reagent was added into the assay plates using a Flying Reagent Dispenser. After 30 min incubation at room temperature, the luminescence intensity in the plates was measured using a ViewLux plate reader.
# On the % scale 0 is the no-effect control and ±100 the full control effect; potency means the concentration at half of the fitted maximal effect.
Structure (SMILES),"activity change, negative = cytotoxicity",Potency
CCCCCCCCCc1ccc(OCCOCCO)cc1,15.2% [at 30.3 µM] (inactive),–
Cc1c[nH]c(=O)[nH]c1=O,-13.4% (inactive),–
CCCCCCCCCCCCSCCOCCO,-3.22% [at 30.3 µM] (inactive),–
Cn1cc(C(=O)[C@@H]2CCc3nc[nH]c3C2)c2ccccc21,0.957% [at 30.3 µM] (inactive),–
CCN1CCN(C(=O)N[C@@H](C(=O)N[C@@H]2C(=O)N3[C@@H]2SC(C)(C)[C@H]3C(=O)O)c2ccccc2)C(=O)C1=O,-2.81% [at 30.3 µM] (inactive),–
CC(=O)OCC1=C(C(=O)O)N2C(=O)[C@@H](NC(=O)CSc3ccncc3)[C@H]2SC1,11.9% [at 30.3 µM] (inactive),–
S=C([S-])NCCNC(=S)[S-].[Mn+2],28.6% (inactive),–
CCCCCCCCOC(=O)c1ccc(O)cc1,–,45.8 µM (active)
O=C(N[C@@H](c1ccccc1)[C@@H]1CCCCN1)c1cccc(C(F)(F)F)c1Cl,5.29% (inactive),–
c1ccc(-c2ccc(C(c3ccccc3)n3ccnc3)cc2)cc1 (stereo not given),-6.13% [at 30.3 µM] (inactive),–
NCCc1cnc[nH]1,-9.22% [at 30.3 µM] (inactive),–
C1CCCCCCCCCCC1,-2.12% [at 13.5 µM] (inactive),–
CCCCNc1ccc(C(=O)OCCN(CC)CC)cc1,-9.66% [at 30.3 µM] (inactive),–
O=Cc1cc(O)ccc1Br,-11.9% (inactive),–
CCN(Cc1cccnc1)C(=O)c1cccc(Cl)c1[C@]1(C)C(=O)N(Cc2ccc(OC)cc2OC)c2ccc(Cl)cc21,13.4% (inactive),–
CCCCOC(=O)c1ccccc1C(=O)OCC(CC)CCCC (stereo not given),7.12% (inactive),–
CCc1ccccc1,0.86% (inactive),–
CCCCOCCOCCOCc1cc2c(cc1CCC)OCO2,0.207% [at 30.3 µM] (inactive),–
CCCCCCCCCCCCSC#N,-24.7% (inactive),–
CC(=O)Nc1cccc(N)c1,0.715% (inactive),–

Structure (SMILES),"activity change, negative = cytotoxicity",Potency
CCOc1ccc2[nH]cc(C(=O)NCc3ccccc3)c(=O)c2n1,-5.2% (inactive),–
CC(C)N(c1ccccc1)C(C)C,-5.36% (inactive),–
CN1CCN(c2ccccc2/C=C2\SCCN(c3ccc(Cl)c(Cl)c3)C2=O)CC1,-1.35% (inactive),–
CCC(CN)=C(c1ccccc1)c1ccccc1,2.79% [at 30.3 µM] (inactive),–
Sc1nc(S)nc(S)n1,0.841% [at 30.3 µM] (inactive),–
O=C(CC(=O)C(F)(F)F)c1ccccc1,-16.3% (inactive),–
CC(C)N1C(=O)c2ccccc2C1=O,1.05% (inactive),–
COc1cc(S(=O)(=O)Nc2ccccc2)c(OC)cc1N,1.15% (inactive),–
COc1cccc2c1C(=O)c1c(O)c3c(c(O)c1C2=O)C[C@@](O)(C(=O)CO)C[C@@H]3O[C@H]1C[C@H](N)[C@H](O[C@@H]2CCCCO2)[C@H](C)O1,-28.8% [at 30.3 µM] (inactive),–
NCc1ccccc1,-5.84% (inactive),–
CO,3.64% (inactive),–
CCCC(=O)OCC,-1.25% (inactive),–
O=C1c2cccc3c2[C@H](CCC3)CN1[C@@H]1CN2CCC1CC2,-13.9% [at 30.3 µM] (inactive),–
COP(=O)(O)OP(=O)(O)OC,-2.89% (inactive),–
Cc1c2ccccc2c(C)c2c1ccc1ccccc12,–,inactive
CCN(CC)c1cccc(O)c1,5.33% (inactive),–
CCOC(=O)/C=C(C)/C=C/C=C(C)/C=C/c1c(C)cc(OC)c(C)c1C,-1.5% [at 30.3 µM] (inactive),–
CCOC(=O)c1ccc(C#Cc2ccc3c(c2)C(C)(C)CCS3)nc1,-8.31% [at 30.3 µM] (inactive),–
CCCCC=O,-12% (inactive),–
CC(CN(C)C)CN1c2ccccc2CCc2ccccc21 (stereo not given),1.08% [at 30.3 µM] (inactive),–
